Data published in PubChem BioAssay (EPA / NIEHS).
Active and inactive are the calls of the source. How the source made its calls: active means hit-call score of the fitted dose curve at least 0.9, where 1 is the maximum; inactive means score below 0.9.

The compounds below were run on Interferon-gamma inducible Protein 10 (IP10), CXCL10 (gene 3627) (assay: BSK_BE3C_IP10: BioMAP Diversity Plus: BE3C Assay for Interferon-gamma inducible Protein 10 (IP10) Biomarker Activity (AID 2283034)). Details: primary human bronchial epithelial cells; actives raise or lower the signal.
Description: BSK_BE3C is a cell-based, multiplexed-readout assay that uses bronchial epithelial cell, a human lung primary cell, with measurements taken at 24 hours after chemical dosing in a 96-well plate.BSK_BE3C_IP10 is an assay component measured in the BSK_BE3C assay. It measures IP-10 antibody related to regulation of gene expression using ELISA technology.Data from the assay component BSK_BE3C_IP10 was analyzed into 1 assay endpoint. This assay endpoint, BSK_BE3C_IP10, was analyzed with bidirectional fitting relative to DMSO as the negative control and baseline of activity. Using a type of binding reporter, gain or loss-of-signal activity can be used to understand changes in the signaling as they relate to the gene CXCL10. Furthermore, this assay endpoint can be referred to as a primary readout, because this assay has produced multiple assay endpoints where this one serves a signaling function. To generalize the intended target to other relatable targets, this assay endpoint is annotated to the cytokine intended target family, where the subfamily is chemotactic factor.
The levels of cell surface (or secreted, indicated by the prefix "s") biomarker endpoints were measured by ELISA. Overt cytotoxicity to cells in confluent adherent cultures (all systems other than the BT system) was assessed by measuring total protein levels using sulforhodamine B (SRB) staining in parallel cultures at the time of biomarker measurements, indicated as SRB endpoints. For proliferation assays for adherent cell types, individual cell types are cultured at sub-confluence and relative cell numbers quantified by SRB staining at time points optimized for each system (48 h: 3C and CASM3C systems; 72 h: BT and HDF3CGF systems; 96 h: SAg system). SRB was performed by staining cells with 0.1% SRB after fixation with 10% TCA and reading wells at 560 nm.Viability and proliferation of PBMC (T cells) was quantified by Alamar Blue reduction for the SAg and BT systems. For PBMC viability (referred to as PBMC Cytotoxicity within the assay endpoint names), cells were plated (75,000/well in a 96-well plate) and then chemical samples added for 1 h before addition of activators, SEB and TSST-1 (20 ng/mL final concentration each). Cells were incubated for 90 h. Then, Alamar Blue (20 uL/well) (Invitrogen, Cat DAL1100) was added for 6 h, and the plates were read with a fluorescence microplate reader at 546/580 nm (excitation/emission). For PBMC proliferation, cells were plated and activated as above but incubated for only 16 h prior to addition of Alamar Blue. Plates were read after 6 h.

SMILES | outcome | AC50
CCNP(=S)(OC)O/C(C)=C/C(=O)OC(C)C (stereo not given) | inactive | –
CC(C)N1C(=O)N(c2ccccc2)CSC1=NC(C)(C)C | – | 30.4 µM (active)
CC(C)=CC1C(C(=O)OCc2coc(Cc3ccccc3)c2)C1(C)C (stereo not given) | inactive | –
COc1cc(OC)nc(NC(=O)NS(=O)(=O)c2ncccc2OCC(F)(F)F)n1 | inactive | –
CC1(C)C(C=C(Cl)Cl)C1C(=O)OC(C#N)c1cccc(Oc2ccccc2)c1 (stereo not given) | inactive | –
CCNC(=O)NC(=O)C(C#N)=NOC | inactive | –
O=C1C2CC=CCC2C(=O)N1SC(Cl)(Cl)Cl (stereo not given) | – | 11.9 µM (active)
CS(=O)(=O)c1cc(C(F)(F)F)ccc1C(=O)c1cnoc1C1CC1 | – | 4.13 µM (active)
CN=C=S | inactive | –
CCCCC(O)(Cn1cncn1)c1ccc(Cl)cc1Cl (stereo not given) | – | 26.8 µM (active)
N#Cc1c(Cl)cccc1Cl | inactive | –
Cn1c(-c2ccccc2)cc(-c2ccccc2)[n+]1C | – | 16.5 µM (active)
CCCCC(C#N)(Cn1cncn1)c1ccc(Cl)cc1 (stereo not given) | inactive | –
CCOP(=S)(OCC)Oc1nc(Cl)n(C(C)C)n1 | inactive | –
CCCCOCN(C(=O)CCl)c1c(CC)cccc1CC | – | 35.5 µM (active)
COCC(C)N(C(=O)CCl)c1c(C)csc1C (stereo not given) | inactive | –
CC(C)Oc1cccc(NC(=O)c2ccccc2C(F)(F)F)c1 | inactive | –
CC(C)N1C(=O)c2ccccc2NS1(=O)=O | inactive | –
CCOC(=O)C(C)OC(=O)c1cc(Oc2ccc(C(F)(F)F)cc2Cl)ccc1[N+](=O)[O-] (stereo not given) | inactive | –
CCN(CC)c1nc(C)cc(OP(=S)(OC)OC)n1 | inactive | –

SMILES | outcome | AC50
CCCN(CC)CC1COC2(CCC(C(C)(C)C)CC2)O1 (stereo not given) | inactive | –
C=C(C)CN(CC)c1c([N+](=O)[O-])cc(C(F)(F)F)cc1[N+](=O)[O-] | inactive | –
Clc1nc(Cl)nc(Nc2ccccc2Cl)n1 | inactive | –
COc1cc(Cl)c(OC)cc1Cl | inactive | –
CCN(CC)C(=O)C(C)Oc1cccc2ccccc12 (stereo not given) | inactive | –
Cc1cc(C)nc(Nc2ccccc2)n1 | inactive | –
Cc1c(COC(=O)[C@@H]2[C@H](/C=C(\Cl)C(F)(F)F)C2(C)C)cccc1-c1ccccc1 | inactive | –
COC(=O)c1c(C(F)F)nc(C(F)(F)F)c(C2=NCCS2)c1CC(C)C | – | 17.7 µM (active)
C=CCOC(=O)C(C)(C)OC(=O)c1cc(-n2c(=O)cc(C(F)(F)F)n(C)c2=O)ccc1Cl | inactive | –
CC(C)(C)C(=O)C(Oc1ccc(Cl)cc1)n1cncn1 (stereo not given) | inactive | –
CC(C)NC(=O)N1CC(=O)N(c2cc(Cl)cc(Cl)c2)C1=O | inactive | –
CCSC(=O)N1CCCCCC1 | inactive | –
COC(=O)NS(=O)(=O)c1ccc(N)cc1 | inactive | –
CNC(=O)N(C)c1nnc(C(C)(C)C)s1 | inactive | –
O=C(O)c1c(Cl)ccc2cc(Cl)cnc12 | inactive | –
COP(=O)(OC)O/C(C)=C/C(=O)N(C)C | inactive | –
Cc1nc(N(C)C)nc(OC(=O)N(C)C)c1C | inactive | –
COCC(=O)N(c1c(C)cccc1C)C(C)C(=O)OC (stereo not given) | inactive | –
COP(=S)(OC)SCn1nnc2ccccc2c1=O | inactive | –
COCc1cnc(C2=NC(C)(C(C)C)C(=O)N2)c(C(=O)O)c1 (stereo not given) | inactive | –
